# The entries come from a sample that favours the strongest signals as a whole.
# Assays:
# Test in all cases: glycan array binding signal (z-score within array); higher = stronger binding
# Conditions in all cases: glycan notation: IUPAC condensed, linker removed
# [1] = target: Fuc(a1-2)Gal(b1-3)GalNAc(b1-3)Gal(a1-4)Gal(b1-4)Glc
# Summary of the method: (§1)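 Columns mapping to the same glycan were averaged after glycan names were converted to IUPAC-condensed notation. The data come from 3228 arrays in the Consortium for Functional Glycomics database, limited to those with an available protein sequence. Binding is reported as a within-array Z-score averaged across arrays of one protein sequence and across linkers.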
# [2] = target: Fuc(a1-2)Gal(b1-3)GlcNAc(b1-2)Man(a1-3)[Fuc(a1-2)Gal(b1-3)GlcNAc(b1-2)Man(a1-6)]Man(b1-4)GlcNAc(b1-4)GlcNAc
# Summary of the method: as §1
# [3] = target: Fuc(a1-2)Gal(b1-3)GlcNAc(b1-3)Gal(b1-4)Glc
# Summary of the method: as §1
# [4] = target: Fuc(a1-2)Gal(b1-3)GlcNAc(b1-3)GalNAc
# Summary of the method: as §1
# [5] = target: Fuc(a1-2)Gal(b1-3)[Fuc(a1-4)]GlcNAc
# Summary of the method: as §1
# [6] = target: Fuc(a1-2)Gal(b1-3)[Fuc(a1-4)]GlcNAc(b1-3)[Gal(b1-4)GlcNAc(b1-6)]Gal(b1-4)Glc
# Summary of the method: as §1
# [7] = target: Fuc(a1-2)Gal(b1-4)GlcNAc(b1-3)Gal(b1-4)GlcNAc(b1-3)Gal(b1-4)GlcNAc
# Summary of the method: as §1
# [8] = target: Fuc(a1-2)Gal(b1-4)[Fuc(a1-3)]GlcNAc(b1-3)[Neu5Ac(a2-6)Gal(b1-4)GlcNAc(b1-6)]Gal(b1-4)Glc
# Summary of the method: as §1
# [9] = target: Fuc(a1-2)Gal3S(b1-4)GlcNAc
# Summary of the method: as §1
# [10] = target: Fuc(a1-2)[Gal(a1-3)]Gal(b1-3)GalNAc(b1-3)Gal(a1-4)Gal(b1-4)Glc
# Summary of the method: as §1
# [11] = target: Fuc(a1-2)[Gal(a1-3)]Gal(b1-3)GlcNAc
# Summary of the method: as §1
# [12] = target: Fuc(a1-2)[Gal(a1-3)]Gal(b1-4)GlcNAc(b1-3)GalNAc
# Summary of the method: as §1
# [13] = target: Fuc(a1-2)[GalNAc(a1-3)]Gal(b1-3)GalNAc(b1-3)Gal(a1-4)Gal(b1-4)Glc
# Summary of the method: as §1
# [14] = target: Fuc(a1-2)[GalNAc(a1-3)]Gal(b1-4)[Fuc(a1-3)]GlcNAc
# Summary of the method: as §1
# [15] = target: Fuc(a1-3)[Gal(b1-4)]GlcNAc(b1-2)Man(a1-3)[Fuc(a1-3)[Gal(b1-4)]GlcNAc(b1-2)Man(a1-6)]Man(b1-4)GlcNAc(b1-4)[Fuc(a1-6)]GlcNAc
# Summary of the method: as §1
# Gal(a1-4)Gal(b1-4)Glc = target: Gal(a1-4)Gal(b1-4)Glc
# Summary of the method: as §1
# Gal(a1-4)Gal(b1-4)GlcNAc = target: Gal(a1-4)Gal(b1-4)GlcNAc
# Summary of the method: as §1
# [16] = target: Gal(a1-4)Gal(b1-4)GlcNAc(b1-3)Gal(b1-4)Glc
# Summary of the method: as §1
# Gal(b1-2)Gal = target: Gal(b1-2)Gal
# Summary of the method: as §1
# [17] = target: Gal(b1-3)GalNAc(a1-3)[Fuc(a1-2)]Gal(b1-4)Glc
# Summary of the method: as §1
# [18] = target: Gal(b1-3)GalNAc(b1-4)[Neu5Ac(a2-3)]Gal(b1-4)Glc
# Summary of the method: as §1
# [19] = target: Gal(b1-3)GlcNAc(b1-2)[Gal(b1-3)GlcNAc(b1-6)]Man(a1-6)[Gal(b1-3)GlcNAc(b1-2)Man(a1-3)]Man(b1-4)GlcNAc(b1-4)GlcNAc
# Summary of the method: as §1
# [20] = target: Gal(b1-3)GlcNAc(b1-3)Gal(b1-4)GlcNAc(b1-6)[Gal(b1-3)GlcNAc(b1-3)]Gal(b1-4)Glc
# Summary of the method: as §1
# [21] = target: Gal(b1-3)[Neu5Ac(a2-6)]GalNAc
# Summary of the method: as §1
# [22] = target: Gal(b1-4)GlcNAc(a1-6)Gal(b1-4)GlcNAc
# Summary of the method: as §1
# [23] = target: Gal(b1-4)GlcNAc(b1-2)Man(a1-6)[GlcNAc(b1-2)Man(a1-3)]Man(b1-4)GlcNAc(b1-4)GlcNAc
# Summary of the method: as §1
# [24] = target: Gal(b1-4)GlcNAc(b1-2)[Gal(b1-4)GlcNAc(b1-4)]Man(a1-3)[Gal(b1-4)GlcNAc(b1-2)Man(a1-6)]Man(b1-4)GlcNAc(b1-4)GlcNAc
# Summary of the method: as §1
# [25] = target: Gal(b1-4)GlcNAc(b1-2)[Gal(b1-4)GlcNAc(b1-4)]Man(a1-3)[GlcNAc(b1-4)][Gal(b1-4)GlcNAc(b1-2)Man(a1-6)]Man(b1-4)GlcNAc(b1-4)GlcNAc
# Summary of the method: as §1
# [26] = target: Gal(b1-4)GlcNAc(b1-3)Gal(b1-4)GlcNAc(b1-3)Gal(b1-4)GlcNAc(b1-3)Gal(b1-4)GlcNAc(b1-2)Man(a1-3)[Gal(b1-4)GlcNAc(b1-3)Gal(b1-4)GlcNAc(b1-3)Gal(b1-4)GlcNAc(b1-3)Gal(b1-4)GlcNAc(b1-2)Man(a1-6)]Man(b1-4)GlcNAc(b1-4)[Fuc(a1-6)]GlcNAc
# Summary of the method: as §1
# [27] = target: Gal(b1-4)GlcNAc(b1-3)Gal(b1-4)GlcNAc(b1-6)[Gal(b1-3)]GalNAc
# Summary of the method: as §1
binder,measurement,setting,value
Awp1 (Candida glabrata) (protein) MSLITIFAFLIKATLVLSLDILTPTTLTGDQTFNEDVSVVSSLTLNDGSQYLFNNLLQIAPSSASVTANALAAVSVFTFSLPPSSSLSNSGTLIISNSNTGPSTEQHIVITPNVMANTGTITLSLAHTNTDSSSTLIIDPVTFYNTGTINYESIGSETNDPSLTGNILSIGSSGRTLQNLGTINLNAANSYYLLGTITENSGSINVQKGFLYVNALDFIGNTINLSTTTALAFISPVSQVVRVRGVFFGNIIASVGSSGTFSYNTQTGILTVTTNGVYSYDIGCGYNPALMSGQQETLSFQGNPYDTFLVLVNQPIPSDLTCAAVSSSITPSSSVEPSSSVVPSSSVEPSSSVEPSSSVEPSSSVEPSSSVEPSSSVEPSSSVEPSSSVEPSSSVEPSSSVEPSSSVEPSSSVEPSSSVEPSSSVEPSSSVEPSSSVEPSSSVEPSSSVEPSSSVEPSSLIVPSSSVEPSSSVLPSSSVVPSSSVEPSTPPIPSSSVEPSSSVVPSSPAVPSSSVEPSTPPIPSSSVVSASVFDTSSTLPSSPSVPPSSVSPSTISTPSSSAAPSSFCPTCVSSGTPPAPSSSAIVPTSSAGGGNGGDNREPGAAGQPGAAGQPGAAGQPGAAGQPGAAGQPGAAGQPGAAGQPGAAGQPGAAGQPGAAGQPGAGFGVGSEQPTPGAGAGSGSADGNQSGTGSGTGNGQQGSGQAGSGQAGSGQEGSGQAGSGQAGSGQAGSGQAGSGQAGLDNTASGQSEGGQASAMDGDQSGRDGQSNSGSLLQPNAQQGTGSGTGSDIGADQASGESPGQIGDAQPGSGTDQSSGRHSLAAEARTSQSHSLAADARTRSTTRQTSVIAPDTAPGTASGTAPGTAPGTAVVTTFHGCGTVNHKGMINILLALALLVLL,glycan array binding signal (z-score),[1],-0.191
same,glycan array binding signal (z-score),[2],3.11
same,glycan array binding signal (z-score),[3],-0.568
same,glycan array binding signal (z-score),[4],-0.915
same,glycan array binding signal (z-score),[5],0.456
same,glycan array binding signal (z-score),[6],2.29
same,glycan array binding signal (z-score),[7],0.341
same,glycan array binding signal (z-score),[8],0.4
same,glycan array binding signal (z-score),[9],0.168
same,glycan array binding signal (z-score),[10],-0.456
same,glycan array binding signal (z-score),[11],-0.399
same,glycan array binding signal (z-score),[12],-1.3
same,glycan array binding signal (z-score),[13],0.017
same,glycan array binding signal (z-score),[14],-1.15
same,glycan array binding signal (z-score),[15],2.28
same,glycan array binding signal (z-score),Gal(a1-4)Gal(b1-4)Glc,2.6
same,glycan array binding signal (z-score),Gal(a1-4)Gal(b1-4)GlcNAc,1.02
same,glycan array binding signal (z-score),[16],0.176
same,glycan array binding signal (z-score),Gal(b1-2)Gal,-1.15
same,glycan array binding signal (z-score),[17],3.43
same,glycan array binding signal (z-score),[18],-0.686
same,glycan array binding signal (z-score),[19],2.35
same,glycan array binding signal (z-score),[20],2.29
same,glycan array binding signal (z-score),[21],-0.433
same,glycan array binding signal (z-score),[22],3
same,glycan array binding signal (z-score),[23],0.086
same,glycan array binding signal (z-score),[24],-0.236
same,glycan array binding signal (z-score),[25],-0.307
same,glycan array binding signal (z-score),[26],2.42
same,glycan array binding signal (z-score),[27],0.7

# — the supplement of paper PMC8728848
